Measurements taken from the emibetuzumab library of Makowski et al. (2022).
This is one part of the list. The true hit rate is not given.

B1: VH:VL chains; a variant is named by its letters at X, in order (parent)
chain 1: QVQLVQSGAEVKKPGASVKVSCKASGYTFTDYXMHWVRQAPGQGLEWMGXVNPNXXXTTYNQKFEGRVTMTTDTSTSTAYMELRSLRSDDTAVYYCARXNXLDXWGQGTTVTVSS
chain 2: DIQMTQSPSSLSASVGDRVTITCSVSSSVSSIYLHWYQQKPGKAPKLLIYSTSNLASGVPSRFSGSGSGTDFTLTISSLQPEDFATYYCQVYSGYPLTFGGGTKVEIK

Variants of: B1
Assay: yeast display scFab, FACS + sequencing
Conditions: with MET
In short: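 Heavy-chain CDR mutant scFab yeast surface library, enriched by two magnetic rounds on HGFR-Fc-coated Protein A beads and then by FACS. Cells were labelled with 1 nM HGFR-Fc in PBSB with 1% milk and anti-Myc for 3 h at room temperature, and the top 50% antigen-positive cells were gated. Round-3 sorted and input populations were deep sequenced in two replicates. Antigen binding call: positive if a sequence occurred in both antigen-positive samples, negative if it occurred only in input.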
For DTTKGDVV, the antigen binding call was “no binding”.
DEGGTSSA was tested, and the antigen binding call was “no binding”.
DTTRADVD was tested, and the antigen binding call was “no binding”.
For DRTGDSSS, the antigen binding call was “binds”.
DTTKSSSS was tested, and the antigen binding call was “no binding”.
For DATGGSSS, the antigen binding call was “no binding”.
With DRGGDDGS the antigen binding call was “no binding”.
DRGGDSLD was tested, and the antigen binding call was “no binding”.
In the case of DRGGDSSS, the antigen binding call is reported as “binds”.
With DKGGSDVV the antigen binding call was “no binding”.
For STRGADAV, the antigen binding call was “no binding”.
In the case of DKEEADGV, the antigen binding call is reported as “no binding”.
FRTGDDLV was tested, and the antigen binding call was “no binding”.
With VATGDSLV the antigen binding call was “no binding”.
For FRAGSAVV, the antigen binding call was “binds”.
FRAGGAWV was tested, and the antigen binding call was “binds”.
With FRTGDSLV the antigen binding call was “binds”.
For FRTGDDWV, the antigen binding call was “no binding”.
FRTGDAWV was tested, and the antigen binding call was “binds”.
With SKTKSDVV the antigen binding call was “no binding”.
For SAREGSSA, the antigen binding call was “no binding”.
DEARGAGD was tested, and the antigen binding call was “no binding”.
In the case of FRRGGAWV, the antigen binding call is reported as “binds”.
FRTKGAWV was tested, and the antigen binding call was “binds”.
For FRRGGAVV, the antigen binding call was “binds”.
With FRGRDVVV the antigen binding call was “no binding”.
With FATKGAWV the antigen binding call was “no binding”.
AARETVGA was tested, and the antigen binding call was “no binding”.
STAESDLD was tested, and the antigen binding call was “no binding”.
For YRGRGFAS, the antigen binding call was “binds”.
With YRGRGFGY the antigen binding call was “binds”.
In the case of YAAAAFGY, the antigen binding call is reported as “no binding”.
YAGRGFGF was tested, and the antigen binding call was “no binding”.
YAGRSFGS was tested, and the antigen binding call was “no binding”.
In the case of YRGRGFGF, the antigen binding call is reported as “binds”.
For YRGRGFGS, the antigen binding call was “binds”.
DAGGGAVV was tested, and the antigen binding call was “no binding”.
In the case of YATGDDVA, the antigen binding call is reported as “no binding”.
In the case of DGGGNDLV, the antigen binding call is reported as “no binding”.
In the case of VATRGYLV, the antigen binding call is reported as “no binding”.
In the case of AARADDVD, the antigen binding call is reported as “no binding”.
With DEGKGFGS the antigen binding call was “no binding”.
YRGRGVGF was tested, and the antigen binding call was “binds”.
For SRGKSFGS, the antigen binding call was “no binding”.
For YRGKGFGS, the antigen binding call was “binds”.
For YAKEGDGV, the antigen binding call was “no binding”.
For VGKGDDAA, the antigen binding call was “no binding”.
In the case of VRTEDASF, the antigen binding call is reported as “no binding”.
For YTTGSASF, the antigen binding call was “no binding”.
YRGRGSSF was tested, and the antigen binding call was “binds”.
In the case of YRGRGASF, the antigen binding call is reported as “binds”.
In the case of FRTGDSAS, the antigen binding call is reported as “binds”.
For FRTGDAVS, the antigen binding call was “binds”.
With FRTGDAVF the antigen binding call was “binds”.
In the case of FRTGDDSF, the antigen binding call is reported as “no binding”.
VTGGDSLV was tested, and the antigen binding call was “no binding”.
FKTRDFAY was tested, and the antigen binding call was “no binding”.
VEKEGDVY was tested, and the antigen binding call was “no binding”.
For DATGGASD, the antigen binding call was “no binding”.
In the case of YRAGGYVD, the antigen binding call is reported as “binds”.
With AKGEDSVF the antigen binding call was “no binding”.
YKRRSSVF was tested, and the antigen binding call was “binds”.
YRRGGYVD was tested, and the antigen binding call was “no binding”.
For YRAGGYVF, the antigen binding call was “binds”.
In the case of YRRRGYVF, the antigen binding call is reported as “binds”.
SEARSSSF was tested, and the antigen binding call was “no binding”.
For YRRRGSVF, the antigen binding call was “binds”.
For YRRRGAVF, the antigen binding call was “binds”.
VAGGAYLY was tested, and the antigen binding call was “no binding”.
For DTATADWA, the antigen binding call was “no binding”.
In the case of YGARNAAV, the antigen binding call is reported as “no binding”.
With FRAGGAAV the antigen binding call was “binds”.
In the case of FRARGAAV, the antigen binding call is reported as “binds”.
In the case of YAARGAAV, the antigen binding call is reported as “no binding”.
For YRARSAAV, the antigen binding call was “binds”.
FRRGDAAV was tested, and the antigen binding call was “binds”.
DTAESSSF was tested, and the antigen binding call was “no binding”.
With YTGTSDGV the antigen binding call was “no binding”.
VEGGGAVV was tested, and the antigen binding call was “no binding”.
For FRTKDDVY chain 1 E46K, the antigen binding call was “no binding”.
With SEARSAAV the antigen binding call was “no binding”.
DRAGDAAV was tested, and the antigen binding call was “no binding”.
In the case of FRARSAAV, the antigen binding call is reported as “binds”.
FRAGGSGD was tested, and the antigen binding call was “binds”.
FREGGSGD was tested, and the antigen binding call was “no binding”.
In the case of FAAGGSGD, the antigen binding call is reported as “no binding”.
In the case of FRKGGSGD, the antigen binding call is reported as “binds”.
With VGETSYVD the antigen binding call was “no binding”.
For SKTKSSGA, the antigen binding call was “no binding”.
With SKAGGAGA the antigen binding call was “binds”.
For SKKRGSGA, the antigen binding call was “binds”.
SKAKGFGV was tested, and the antigen binding call was “no binding”.
SGEEGSGA was tested, and the antigen binding call was “no binding”.
In the case of SKAGGVGA, the antigen binding call is reported as “no binding”.
For SKTRGAGV, the antigen binding call was “no binding”.
In the case of SKAKGSGV, the antigen binding call is reported as “binds”.
SKRKSSGA was tested, and the antigen binding call was “no binding”.
For SKERGDGA, the antigen binding call was “no binding”.
With SKAKGSGA the antigen binding call was “binds”.
For SAAGGAGA chain 1 L45S, the antigen binding call was “no binding”.
In the case of VAATADAV, the antigen binding call is reported as “no binding”.
For VAGTSDGA, the antigen binding call was “no binding”.
In the case of DATGGFGV, the antigen binding call is reported as “no binding”.
For DAGEGFVA, the antigen binding call was “no binding”.
For VEEEAFAV, the antigen binding call was “no binding”.
In the case of VTGEDSLV, the antigen binding call is reported as “no binding”.
In the case of VETGNSGA, the antigen binding call is reported as “no binding”.
For YRERGAAF, the antigen binding call was “binds”.
YRERGAGF was tested, and the antigen binding call was “binds”.
For DRGRDDAA, the antigen binding call was “no binding”.
In the case of DAKEGDLV, the antigen binding call is reported as “no binding”.
In the case of YREKGSLD, the antigen binding call is reported as “binds”.
YRTGGSLD was tested, and the antigen binding call was “binds”.
In the case of YRAKGSLD, the antigen binding call is reported as “binds”.
With YRTKASLD the antigen binding call was “binds”.
In the case of DATGGSLD, the antigen binding call is reported as “no binding”.
For DTREGDVA, the antigen binding call was “no binding”.
For STAESDGA, the antigen binding call was “no binding”.
In the case of VGEGGDAY, the antigen binding call is reported as “no binding”.
With VAEKGFLV the antigen binding call was “no binding”.
With SRRETFVF the antigen binding call was “no binding”.
DGGTNDVA was tested, and the antigen binding call was “no binding”.
In the case of VAGTDAGD, the antigen binding call is reported as “no binding”.
In the case of VKGRASGY, the antigen binding call is reported as “no binding”.
With FKGRGSGY the antigen binding call was “binds”.
In the case of FKGEGSLY, the antigen binding call is reported as “no binding”.
With FKGRGSLY the antigen binding call was “binds”.
With YTRGASGA the antigen binding call was “no binding”.
For YTRGAALA, the antigen binding call was “no binding”.
YKRGASLA was tested, and the antigen binding call was “binds”.
In the case of YTRGAAVA, the antigen binding call is reported as “no binding”.
In the case of YTRGADVA, the antigen binding call is reported as “no binding”.
In the case of YKRGASVA, the antigen binding call is reported as “binds”.
With YRTAGSSD the antigen binding call was “binds”.
With YRTAGAAD the antigen binding call was “binds”.
With YRTAGSGD the antigen binding call was “binds”.
YRTAGAGD was tested, and the antigen binding call was “binds”.
With VATGDDGV the antigen binding call was “no binding”.
For STAESSSF, the antigen binding call was “no binding”.
With DKTGNDVA the antigen binding call was “no binding”.
For DRAGDDVY, the antigen binding call was “no binding”.
In the case of YTGTSAVA, the antigen binding call is reported as “no binding”.
SAGRGSAA was tested, and the antigen binding call was “no binding”.
SEGRGDAA was tested, and the antigen binding call was “no binding”.
For VKGRADAA, the antigen binding call was “no binding”.
In the case of SKGRGSAA, the antigen binding call is reported as “binds”.
With VAGRGSAA the antigen binding call was “no binding”.
In the case of VKGRGSAA, the antigen binding call is reported as “binds”.
In the case of VRGRGFLD, the antigen binding call is reported as “binds”.
In the case of AAGRGFLD, the antigen binding call is reported as “no binding”.
With VRGGGFGV the antigen binding call was “no binding”.
With VRGGGFGD the antigen binding call was “binds”.
For VRRANFLD, the antigen binding call was “no binding”.
VEGGGDGD was tested, and the antigen binding call was “no binding”.
DRGGDDVV was tested, and the antigen binding call was “no binding”.
With SEARSAVY the antigen binding call was “no binding”.
For YRARSAVY, the antigen binding call was “binds”.
YRTKGAVY was tested, and the antigen binding call was “binds”.
With DREEGAVY the antigen binding call was “no binding”.
With YRARSAGY the antigen binding call was “binds”.
In the case of YRTRSAVY, the antigen binding call is reported as “binds”.
With SEREADWF the antigen binding call was “no binding”.
VAGTGDWF was tested, and the antigen binding call was “no binding”.
For AETKGDGA, the antigen binding call was “no binding”.
In the case of DGGRSAVF, the antigen binding call is reported as “no binding”.
For FRRGDAVA, the antigen binding call was “binds”.
For FREGSAVA, the antigen binding call was “no binding”.
In the case of FRRGSAVA, the antigen binding call is reported as “binds”.
In the case of DRRGDAVA, the antigen binding call is reported as “no binding”.
In the case of FRRTDFVA, the antigen binding call is reported as “no binding”.
For ARRGSDLA, the antigen binding call was “no binding”.
With FRRGSALA the antigen binding call was “binds”.
With DGGTNDGA the antigen binding call was “no binding”.
With DAAGADWY the antigen binding call was “no binding”.
With YRGRSSWS the antigen binding call was “binds”.
For YRKGGSWS, the antigen binding call was “binds”.
YRAAGSWS was tested, and the antigen binding call was “binds”.
VRTEDSWS was tested, and the antigen binding call was “no binding”.
DRKGGDWS was tested, and the antigen binding call was “no binding”.
YRARGSWS was tested, and the antigen binding call was “binds”.
For AAAGGSWS, the antigen binding call was “no binding”.
With VAEKGDGA the antigen binding call was “no binding”.
With YAEGGYGV chain 1 V68I the antigen binding call was “no binding”.
For DTTGSDWY, the antigen binding call was “no binding”.
In the case of VEGGGDVA, the antigen binding call is reported as “no binding”.
SEARSDWF was tested, and the antigen binding call was “no binding”.
For VAGTGDAA, the antigen binding call was “no binding”.
SATTDSVD was tested, and the antigen binding call was “no binding”.
For SEARSSWS, the antigen binding call was “no binding”.
VRARGDVS was tested, and the antigen binding call was “binds”.
In the case of VRAGGDVF, the antigen binding call is reported as “no binding”.
In the case of YRARSSWS, the antigen binding call is reported as “binds”.
In the case of VEKGGDVS, the antigen binding call is reported as “no binding”.
With YRAEGAWS the antigen binding call was “binds”.
With YRARSAWS the antigen binding call was “binds”.
With YRKKTDWS the antigen binding call was “no binding”.
With SEARSAWS the antigen binding call was “no binding”.
With FAEGDDVA the antigen binding call was “no binding”.
In the case of ATTGGDGV, the antigen binding call is reported as “no binding”.
For VGGTGSGY, the antigen binding call was “no binding”.
VTEGGDVY was tested, and the antigen binding call was “no binding”.
With VEKGGDAA the antigen binding call was “no binding”.
In the case of VTERDDAV, the antigen binding call is reported as “no binding”.
For VAATADSS, the antigen binding call was “binds”.
YRARGAVS was tested, and the antigen binding call was “binds”.
With YRARGSVS the antigen binding call was “binds”.
With YAATADSS the antigen binding call was “no binding”.
With YRARGAAS the antigen binding call was “binds”.
In the case of DAATADSS, the antigen binding call is reported as “no binding”.
YAEESDGS was tested, and the antigen binding call was “no binding”.
